Reference: the supplement of paper PMC10849652
About 8,800 targets were measured; listed, in parts, are those with a hit and a random draw of the rest. About 0.5% of all pairs of compound and target were hits.

Columns and labels:
Assay in all cases: log2 fold change, soluble protein after heating vs DMSO (PISA); higher = thermal stabilisation; K562 lysate, 10 uM; active = over 0.2 and 3.5 SD of the protein, either way, in both replicates (recomputed)
erlotinib = compound: C#Cc1cccc(Nc2ncnc3cc(OCCOC)c(OCCOC)cc23)c1 [erlotinib]
Method in brief: (§1)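 K562 pellets were dounce-homogenised in PBS pH 7.4 containing 1 mM MgCl2, and the crude extract, at 1 mg/mL protein, was exposed to 10 μM compound for 30 min. Aliquots were heated for 3 min across 48°C-58°C, pooled, brought to 0.5% NP-40 at 4°C and spun at 21,000xg for 90 min, with the supernatant taken as soluble protein. TMTpro 16plex LC-MS/MS with equalised channel sums quantified that protein. Values are log-two fold changes in thermal stability relative to solvent controls, taken from duplicates.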

[1] = compound: C/C(=N\NC(=O)C1=CC(=CC=C1)S(=O)(=O)N2CCOCC2)/C3=C(C=CC(=C3)Cl)O
Method in brief: as §1

[2] = compound: C1=CC(=CC=C1C2=NC3=C(N2)C=C(C=C3)C(=O)N)OC4=CC=C(C=C4)Cl
Method in brief: as §1

[3] = compound: C1=CC2=C(C=CC(=C2)/C=C\3/C(=O)NC(=NCC4=CC=CS4)S3)N=C1
Method in brief: as §1

[4] = compound: C1=CC2=NC=CN=C2C=C1/C=C/3\C(=O)NC(=O)S3
Method in brief: as §1

[5] = compound: C1=CC=C(C=C1)C2=NC(=C(N2)C3=CC=NC=C3)C4=CC(=C(C=C4)Cl)O
Method in brief: as §1

[6] = compound: C1=CC=C2C(=C1)C3=NNC4=CC=CC(=C43)C2=O
Method in brief: as §1

[7] = compound: C1CCN(C1)C(=O)NC2=CC=CC(=C2)NC3=NC=C(C(=N3)NCCC4=CN=CN4)Br
Method in brief: as §1

[8] = compound: C1CN(CCC1(CC2=CC=C(C=C2)Cl)N)C3=NC=NC4=C3C=CN4
Method in brief: as §1

IRAK-1-4 Inhibitor I = compound: C1COCCN1CCN2C3=CC=CC=C3N=C2NC(=O)C4=CC(=CC=C4)[N+](=O)[O-] [IRAK-1-4 Inhibitor I]
Method in brief: as §1

Measured: log2 fold change

CTPS1 (UniProt P17812)
Sequence of UniProt P17812 (P17812 whole entry, looked up): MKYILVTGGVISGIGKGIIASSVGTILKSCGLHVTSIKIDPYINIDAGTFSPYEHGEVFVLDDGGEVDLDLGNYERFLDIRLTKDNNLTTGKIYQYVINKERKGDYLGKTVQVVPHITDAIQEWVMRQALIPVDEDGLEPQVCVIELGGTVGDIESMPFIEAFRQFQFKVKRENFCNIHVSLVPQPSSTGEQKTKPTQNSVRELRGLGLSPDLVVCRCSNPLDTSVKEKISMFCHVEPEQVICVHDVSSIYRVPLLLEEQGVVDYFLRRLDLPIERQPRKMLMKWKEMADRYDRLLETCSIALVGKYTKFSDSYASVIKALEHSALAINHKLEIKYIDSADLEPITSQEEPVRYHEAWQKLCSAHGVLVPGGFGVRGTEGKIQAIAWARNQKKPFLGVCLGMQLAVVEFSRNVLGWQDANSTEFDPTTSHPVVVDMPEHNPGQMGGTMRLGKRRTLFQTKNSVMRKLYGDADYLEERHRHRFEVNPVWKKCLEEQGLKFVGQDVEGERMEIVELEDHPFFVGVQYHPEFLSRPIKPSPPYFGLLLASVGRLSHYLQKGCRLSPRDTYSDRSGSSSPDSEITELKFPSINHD
inactive: erlotinib -0.002 | [1] 0.011 | [2] -0.027 | [3] -0.009 | [4] 0.005 | [5] -0.013 | [6] -0.011 | [7] -0.007 | [8] -0.007 | IRAK-1-4 Inhibitor I -0.001

CIP2A (UniProt Q8TCG1)
inactive: erlotinib 0.057 | [1] 0.18 | [2] -0.086 | [3] 0.034 | [4] -0.019 | [5] 0.019 | [6] -0.11 | [7] -0.002 | [8] 0.02 | IRAK-1-4 Inhibitor I 0.007

CSTB (UniProt P04080)
Sequence of UniProt P04080 (P04080 whole entry, looked up): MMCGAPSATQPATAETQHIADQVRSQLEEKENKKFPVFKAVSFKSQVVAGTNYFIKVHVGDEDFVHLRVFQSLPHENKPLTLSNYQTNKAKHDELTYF
inactive: erlotinib -0.024 | [1] 0.054 | [2] -0.016 | [3] 0.018 | [4] 0.004 | [5] -0.028 | [6] 0.031 | [7] -0.015 | [8] 0.031 | IRAK-1-4 Inhibitor I 0.082

CNDP2 (UniProt Q96KP4)
inactive: erlotinib -0.016 | [1] 0.004 | [2] 0.02 | [3] -0.038 | [4] -0.009 | [5] -0.022 | [6] 0.007 | [7] 0.039 | [8] 0.041 | IRAK-1-4 Inhibitor I 0.051

DOCK10 (UniProt Q96BY6)
inactive: erlotinib -0.23 | [1] -0.191 | [2] -0.03 | [3] 0.007 | [4] -0.094 | [5] -0.048 | [6] -0.034 | [7] -0.064 | [8] -0.028 | IRAK-1-4 Inhibitor I -0.017

DHFR (UniProt P00374)
Sequence of UniProt P00374 (P00374 whole entry, looked up): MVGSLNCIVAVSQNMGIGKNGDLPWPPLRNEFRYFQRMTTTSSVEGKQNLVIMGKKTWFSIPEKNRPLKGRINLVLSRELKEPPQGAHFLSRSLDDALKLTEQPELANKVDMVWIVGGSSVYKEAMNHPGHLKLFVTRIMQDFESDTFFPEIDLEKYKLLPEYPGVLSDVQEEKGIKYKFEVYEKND
inactive: erlotinib 0.031 | [1] 0.046 | [2] -0.023 | [3] -0.019 | [4] 0.045 | [5] 0.025 | [6] -0.01 | [7] 0.034 | [8] 0.019 | IRAK-1-4 Inhibitor I -0.055

CSTF2 (UniProt P33240)
inactive: erlotinib -0.036 | [1] -0.002 | [2] 0.048 | [3] -0.048 | [4] 0.044 | [5] 0.011 | [6] -0.04 | [7] 0.002 | [8] 0 | IRAK-1-4 Inhibitor I 0.053

COQ8A (UniProt Q8NI60)
inactive: erlotinib 0.154 | [1] 0.014 | [2] -0.057 | [3] 0.008 | [4] -0.083 | [5] 0.029 | [6] 0.105 | [7] -0.01 | [8] 0.007 | IRAK-1-4 Inhibitor I -0.034

CLPB isoform 2 (UniProt Q9H078)
Sequence of UniProt Q9H078 (Q9H078 whole entry, looked up): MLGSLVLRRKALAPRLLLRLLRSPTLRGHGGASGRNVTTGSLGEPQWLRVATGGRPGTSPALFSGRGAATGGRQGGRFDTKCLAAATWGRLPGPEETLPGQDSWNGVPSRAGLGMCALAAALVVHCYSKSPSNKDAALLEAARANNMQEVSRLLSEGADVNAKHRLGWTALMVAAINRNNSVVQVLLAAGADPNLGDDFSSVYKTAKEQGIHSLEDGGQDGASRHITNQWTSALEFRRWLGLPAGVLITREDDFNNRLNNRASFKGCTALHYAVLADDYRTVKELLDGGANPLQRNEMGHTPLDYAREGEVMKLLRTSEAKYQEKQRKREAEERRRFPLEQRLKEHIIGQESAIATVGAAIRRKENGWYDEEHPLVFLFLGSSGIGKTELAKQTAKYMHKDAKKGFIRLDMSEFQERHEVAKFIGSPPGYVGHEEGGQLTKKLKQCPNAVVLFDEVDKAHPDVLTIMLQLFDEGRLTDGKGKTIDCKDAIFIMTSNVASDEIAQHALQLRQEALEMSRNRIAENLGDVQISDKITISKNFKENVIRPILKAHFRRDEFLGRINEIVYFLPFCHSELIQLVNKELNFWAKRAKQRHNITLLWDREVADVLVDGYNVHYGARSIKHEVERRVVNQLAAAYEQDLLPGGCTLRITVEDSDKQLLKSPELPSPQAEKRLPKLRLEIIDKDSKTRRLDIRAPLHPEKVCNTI
inactive: erlotinib 0.023 | [1] -0.029 | [2] -0.028 | [3] 0.02 | [4] -0.047 | [5] -0.018 | [6] 0.006 | [7] 0.022 | [8] 0.055 | IRAK-1-4 Inhibitor I -0.002

DCP2 (UniProt Q8IU60)
inactive: erlotinib 0.005 | [1] 0.039 | [2] -0.029 | [3] -0.064 | [4] -0.037 | [5] -0.007 | [6] 0.001 | [7] 0.025 | [8] -0.014 | IRAK-1-4 Inhibitor I -0.017

CKM (UniProt P06732)
inactive: erlotinib 0.034 | [1] -0.167 | [2] 0.003 | [3] 0.023 | [4] 0.058 | [5] -0.024 | [6] 0 | [7] -0.017 | [8] 0.038 | IRAK-1-4 Inhibitor I 0.044

CRABP2 (UniProt P29373)
Sequence of UniProt P29373 (P29373 whole entry, looked up): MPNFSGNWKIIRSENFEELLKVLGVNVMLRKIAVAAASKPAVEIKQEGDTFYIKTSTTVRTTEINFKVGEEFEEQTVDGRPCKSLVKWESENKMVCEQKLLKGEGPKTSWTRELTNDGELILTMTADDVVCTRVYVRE
inactive: erlotinib 0.026 | [1] -0.112 | [2] -0.017 | [3] -0.063 | [4] 0.2 | [5] -0.042 | [6] -0.151 | [8] 0.309 | IRAK-1-4 Inhibitor I -0.024
active: [7] 0.399

DGCR8 (UniProt Q8WYQ5)
Sequence of UniProt Q8WYQ5 (Q8WYQ5 whole entry, looked up): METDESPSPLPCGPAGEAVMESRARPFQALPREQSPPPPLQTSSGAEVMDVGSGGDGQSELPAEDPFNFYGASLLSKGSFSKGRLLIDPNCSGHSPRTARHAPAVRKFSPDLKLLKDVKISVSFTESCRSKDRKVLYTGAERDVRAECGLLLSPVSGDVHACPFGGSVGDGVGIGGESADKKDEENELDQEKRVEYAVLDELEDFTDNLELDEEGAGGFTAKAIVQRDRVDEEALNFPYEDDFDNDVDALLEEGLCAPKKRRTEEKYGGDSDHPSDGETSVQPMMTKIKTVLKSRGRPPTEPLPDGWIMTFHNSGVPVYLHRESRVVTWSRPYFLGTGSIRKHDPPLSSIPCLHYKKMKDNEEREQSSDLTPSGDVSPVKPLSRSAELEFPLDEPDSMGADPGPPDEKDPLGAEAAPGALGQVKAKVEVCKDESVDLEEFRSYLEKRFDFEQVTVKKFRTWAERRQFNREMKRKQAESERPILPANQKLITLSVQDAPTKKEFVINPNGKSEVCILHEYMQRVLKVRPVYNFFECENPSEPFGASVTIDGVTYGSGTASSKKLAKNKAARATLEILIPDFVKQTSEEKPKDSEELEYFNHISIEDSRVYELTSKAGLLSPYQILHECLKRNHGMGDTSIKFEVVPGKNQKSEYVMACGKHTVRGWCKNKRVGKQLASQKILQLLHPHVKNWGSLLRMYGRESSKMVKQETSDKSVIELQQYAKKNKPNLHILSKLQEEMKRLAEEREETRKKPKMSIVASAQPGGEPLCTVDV
inactive: erlotinib 0.045 | [1] -0.026 | [2] 0.019 | [3] 0.023 | [4] -0.057 | [5] 0.002 | [6] -0.011 | [7] -0.019 | [8] 0 | IRAK-1-4 Inhibitor I -0.038

CLPTM1L (UniProt Q96KA5)
inactive: erlotinib -0.019 | [1] 0.014 | [2] -0.143 | [3] -0.01 | [4] 0.009 | [5] -0.052 | [6] -0.197 | [7] -0.059 | [8] 0.091 | IRAK-1-4 Inhibitor I -0.01

DEF6 (UniProt Q9H4E7)
Sequence of UniProt Q9H4E7 (Q9H4E7 whole entry, looked up): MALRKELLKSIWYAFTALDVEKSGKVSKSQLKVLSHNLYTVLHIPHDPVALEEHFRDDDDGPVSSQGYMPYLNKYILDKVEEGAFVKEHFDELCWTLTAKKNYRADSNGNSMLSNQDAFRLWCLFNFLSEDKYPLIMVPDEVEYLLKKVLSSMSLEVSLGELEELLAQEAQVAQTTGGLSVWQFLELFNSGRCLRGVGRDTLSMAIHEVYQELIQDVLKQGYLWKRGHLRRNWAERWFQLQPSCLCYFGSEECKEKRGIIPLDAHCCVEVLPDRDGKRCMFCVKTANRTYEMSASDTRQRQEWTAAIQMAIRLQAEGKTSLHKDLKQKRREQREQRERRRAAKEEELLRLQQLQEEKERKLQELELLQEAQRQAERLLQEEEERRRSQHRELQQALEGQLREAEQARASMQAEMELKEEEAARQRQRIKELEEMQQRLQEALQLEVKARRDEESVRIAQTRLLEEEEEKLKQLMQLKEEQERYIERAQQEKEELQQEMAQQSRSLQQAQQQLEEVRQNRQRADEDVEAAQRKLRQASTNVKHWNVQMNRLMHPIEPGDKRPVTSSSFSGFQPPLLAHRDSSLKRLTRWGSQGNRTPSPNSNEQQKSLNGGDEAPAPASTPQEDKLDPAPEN
inactive: erlotinib 0.02 | [1] 0.07 | [2] -0.072 | [3] 0.067 | [4] -0.104 | [5] 0.016 | [6] -0.131 | [7] 0.05 | [8] 0 | IRAK-1-4 Inhibitor I 0.019

CORO1A (UniProt P31146)
Sequence of UniProt P31146 (P31146 whole entry, looked up): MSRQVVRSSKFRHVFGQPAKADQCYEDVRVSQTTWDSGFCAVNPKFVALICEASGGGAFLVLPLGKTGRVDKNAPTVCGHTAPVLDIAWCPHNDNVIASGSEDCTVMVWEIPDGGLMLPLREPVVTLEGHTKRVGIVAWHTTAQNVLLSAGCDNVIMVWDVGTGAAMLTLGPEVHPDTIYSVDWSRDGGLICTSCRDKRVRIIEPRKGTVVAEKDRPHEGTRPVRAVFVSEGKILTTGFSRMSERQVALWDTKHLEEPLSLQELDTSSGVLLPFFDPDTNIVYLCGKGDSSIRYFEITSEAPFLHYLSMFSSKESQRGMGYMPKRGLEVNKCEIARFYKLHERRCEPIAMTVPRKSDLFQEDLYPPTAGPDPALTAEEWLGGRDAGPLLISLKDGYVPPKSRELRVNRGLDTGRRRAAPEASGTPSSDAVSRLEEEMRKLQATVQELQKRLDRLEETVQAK
inactive: erlotinib 0.077 | [1] 0.086 | [2] -0.032 | [3] 0.036 | [4] -0.022 | [5] 0.005 | [6] 0.009 | [7] 0.155 | [8] -0.031 | IRAK-1-4 Inhibitor I 0.021

COG7 (UniProt P83436)
inactive: erlotinib 0.026 | [1] -0.007 | [2] -0.025 | [3] 0.034 | [4] 0.012 | [5] 0.006 | [6] -0.037 | [7] -0.022 | [8] 0.05 | IRAK-1-4 Inhibitor I -0.039

DIAPH1 (UniProt H9KV28)
inactive: erlotinib -0.1 | [1] -0.013 | [2] -0.053 | [3] 0.005 | [4] -0.04 | [5] -0.164 | [6] -0.024 | [7] 0.031 | [8] -0.037 | IRAK-1-4 Inhibitor I 0.034

CSPP1 (UniProt Q1MSJ5)
inactive: erlotinib -0.028 | [1] -0.094 | [2] 0.079 | [3] 0.017 | [4] -0.088 | [5] 0.021 | [6] -0.137 | [7] -0.02 | [8] 0.007 | IRAK-1-4 Inhibitor I -0.026

COQ9 (UniProt O75208)
Sequence of UniProt O75208 (O75208 whole entry, looked up): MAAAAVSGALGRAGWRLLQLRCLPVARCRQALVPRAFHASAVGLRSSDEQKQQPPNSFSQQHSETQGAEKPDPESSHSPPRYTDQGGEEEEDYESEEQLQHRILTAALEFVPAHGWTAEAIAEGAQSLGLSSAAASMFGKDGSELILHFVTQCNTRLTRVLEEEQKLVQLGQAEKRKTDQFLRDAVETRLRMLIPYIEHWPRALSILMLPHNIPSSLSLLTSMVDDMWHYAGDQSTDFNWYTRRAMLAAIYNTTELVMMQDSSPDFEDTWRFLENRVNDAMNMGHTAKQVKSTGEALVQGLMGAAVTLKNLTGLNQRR
inactive: erlotinib -0.015 | [1] -0.075 | [2] -0.001 | [3] 0.041 | [4] 0.046 | [5] 0 | [6] -0.029 | [7] -0.02 | [8] 0.029 | IRAK-1-4 Inhibitor I -0.011

DDA1 (UniProt Q9BW61)
inactive: erlotinib -0.004 | [1] -0.001 | [2] 0.036 | [3] -0.03 | [4] 0.008 | [5] -0.093 | [6] 0.016 | [7] -0.017 | [8] -0.01 | IRAK-1-4 Inhibitor I 0.012

CIC (UniProt I3L2J0)
inactive: erlotinib 0.013 | [1] -0.248 | [2] 0.079 | [3] 0.122 | [4] 0.027 | [5] -0.047 | [6] -0.062 | [7] 0.005 | [8] -0.04 | IRAK-1-4 Inhibitor I 0.04

DBF4 (UniProt Q9UBU7)
inactive: erlotinib 0.03 | [1] 0.056 | [2] 0.005 | [3] -0.033 | [5] 0.098 | [6] -0.058 | [7] -0.068 | [8] -0.022 | IRAK-1-4 Inhibitor I 0.04
active: [4] -0.342

CMSS1 (UniProt Q9BQ75)
Sequence of UniProt Q9BQ75 (Q9BQ75 whole entry, looked up): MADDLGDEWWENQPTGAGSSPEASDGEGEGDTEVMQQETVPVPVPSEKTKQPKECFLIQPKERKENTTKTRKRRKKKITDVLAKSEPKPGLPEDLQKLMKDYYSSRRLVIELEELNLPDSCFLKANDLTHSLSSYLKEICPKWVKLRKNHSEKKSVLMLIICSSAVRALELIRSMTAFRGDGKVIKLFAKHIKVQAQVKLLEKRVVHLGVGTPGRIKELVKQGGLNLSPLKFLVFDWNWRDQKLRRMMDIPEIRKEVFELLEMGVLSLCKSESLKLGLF
inactive: erlotinib -0.029 | [1] 0.018 | [2] -0.031 | [3] 0.011 | [4] -0.059 | [5] -0.004 | [6] 0.011 | [7] -0.011 | [8] 0.03 | IRAK-1-4 Inhibitor I -0.035

CSDE1 isoform 4 (UniProt O75534)
inactive: erlotinib -0.025 | [1] 0.009 | [2] -0.035 | [3] 0.001 | [4] -0.023 | [5] -0.021 | [6] -0.002 | [7] 0.016 | [8] -0.001 | IRAK-1-4 Inhibitor I -0.017

CNOT4 isoform 6 (UniProt O95628)
Sequence of UniProt O95628 (O95628 whole entry, looked up): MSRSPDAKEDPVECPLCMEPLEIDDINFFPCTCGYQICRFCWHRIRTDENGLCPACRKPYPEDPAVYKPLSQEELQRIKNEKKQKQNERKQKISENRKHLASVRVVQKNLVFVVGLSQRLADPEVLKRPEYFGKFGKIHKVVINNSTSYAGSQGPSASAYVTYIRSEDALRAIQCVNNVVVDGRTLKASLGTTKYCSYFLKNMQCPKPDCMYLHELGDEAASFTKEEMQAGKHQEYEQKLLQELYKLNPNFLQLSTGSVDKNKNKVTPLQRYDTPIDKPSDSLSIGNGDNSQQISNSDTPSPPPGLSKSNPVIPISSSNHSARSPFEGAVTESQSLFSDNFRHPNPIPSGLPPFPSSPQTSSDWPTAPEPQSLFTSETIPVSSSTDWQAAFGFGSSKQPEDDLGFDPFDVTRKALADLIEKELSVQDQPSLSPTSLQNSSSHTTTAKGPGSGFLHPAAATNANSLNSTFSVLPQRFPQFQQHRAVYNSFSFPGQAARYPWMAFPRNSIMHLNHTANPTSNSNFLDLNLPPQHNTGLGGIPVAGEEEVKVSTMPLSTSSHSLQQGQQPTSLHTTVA
inactive: erlotinib -0.025 | [1] -0.016 | [2] 0.005 | [3] 0.017 | [4] 0.009 | [5] -0.035 | [6] 0.043 | [7] -0.032 | [8] -0.013 | IRAK-1-4 Inhibitor I 0.041

COX20 isoform 2 (UniProt Q5RI15)
Sequence of UniProt Q5RI15 (Q5RI15 whole entry, looked up): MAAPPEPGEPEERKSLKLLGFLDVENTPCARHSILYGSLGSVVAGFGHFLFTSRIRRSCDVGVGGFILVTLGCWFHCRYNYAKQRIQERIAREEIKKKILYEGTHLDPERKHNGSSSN
inactive: erlotinib 0.022 | [1] 0.004 | [2] -0.018 | [3] -0.001 | [4] -0.129 | [5] 0.016 | [6] -0.036 | [7] -0.09 | [8] 0.034 | IRAK-1-4 Inhibitor I 0.048

DLG3 isoform 2 (UniProt Q92796)
inactive: erlotinib -0.048 | [1] -0.085 | [2] 0.073 | [3] 0.002 | [4] -0.046 | [5] -0.012 | [6] -0.013 | [7] 0.019 | [8] -0.001 | IRAK-1-4 Inhibitor I -0.056

CUX1 isoform 3 (UniProt P39880)
inactive: erlotinib -0.015 | [1] -0.017 | [2] -0.007 | [3] 0.03 | [4] -0.049 | [5] -0.039 | [6] 0.003 | [7] -0.004 | [8] 0.07 | IRAK-1-4 Inhibitor I 0.014

DHRS11 (UniProt Q6UWP2)
inactive: erlotinib 0.054 | [1] -0.017 | [2] -0.004 | [3] 0.017 | [4] -0.006 | [5] -0.015 | [6] -0.008 | [7] -0.041 | [8] 0.042 | IRAK-1-4 Inhibitor I -0.02
